Experimental data reported in PubChem BioAssay.
Active and inactive are the calls of the source.

Tests used:
[1] = test system: Plasmodium falciparum Sir2 (PF13_0152, Sir2A); test: pfSir2 binders on small-molecule microarrays, primary screen, biochemical, small-molecule microarray, 635 nm fluorescence (AID 1098); details: small-molecule microarray binding, fluorescence 635 nm; higher = more signal;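 further: score merges spot fluorescence intensity with its signal-to-noise ratio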
[2] = small-molecule microarray binders of probe aDKK1, primary screen, biochemical, biotinylated probe, 635/667 nm fluorescence (AID 1099); details: higher = more signal;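 further: score merges 667nm spot fluorescence with signal to noise across triplicate slides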
[3] = small-molecule microarray binders of probe aCHRDL2, primary screen, biochemical, biotinylated probe, 635/667 nm fluorescence (AID 1100); details: higher = more signal
[4] = splicing luciferase reporter signal modulators, primary screen, spliceosome inhibition project, cell-based, HEK293, splice +/- reporter (AID 1101); details: luminescence, 24 h, higher = more signal, called active from +8 up or from −8 down;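 further: HEK293 cells carrying a splicing-competent luciferase reporter gene; test concentration not given here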
[5] = biological target: Fibroblast growth factor 10 (Homo sapiens) (UniProt O15520); test: FGF10 binders on small-molecule microarrays, primary screen, biochemical, small-molecule microarray, 635 nm fluorescence (AID 1102); details: FGF10 binding, fluorescence 635 nm, higher = more signal
[6] = test system: glycogen synthase kinase-3 (GSK3A per assay name; protocol says GSK3B); test: GSK3 binders on small-molecule microarrays, primary screen, biochemical, small-molecule microarray, 635 nm fluorescence, GSK3A (AID 1103); details: small-molecule microarray binding, fluorescence 635 nm; higher = more signal; further: the record names both GSK3A and GSK3B
[7] = biological target: Epidermal growth factor receptor (Homo sapiens) (UniProt P00533); test: EGFR binders on small-molecule microarrays, primary screen, biochemical, small-molecule microarray, 635 nm fluorescence (AID 1104); details: EGFR binding, higher = more signal;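 further: score merges 667 nm emission intensity with spot signal to noise over triplicate slides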
[8] = biological target: Follistatin-related protein 3 (Homo sapiens) (UniProt O95633); test: FSTL3 binders on small-molecule microarrays, primary screen, biochemical, small-molecule microarray, 635 nm fluorescence (AID 1105); details: FSTL3 binding, higher = more signal;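 further: score merges emission near 667 nm and signal to noise per printed spot across three slides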
[9] = biological target: Dickkopf-related protein 1 (Homo sapiens) (UniProt O94907); test: DKK1 binders on small-molecule microarrays, primary screen, biochemical, small-molecule microarray, 635 nm fluorescence scan (AID 1106); details: DKK1 binding, higher = more signal;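 further: score merges emission near 667 nm with signal to noise over three replicate slides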
[10] = test system: Inhibin beta A chain (activin A); test: INHBA (activin A) binders on microarrays, primary screen, biochemical, small-molecule microarray, 635 nm fluorescence scan (AID 1107); details: small-molecule microarray binding, higher = more signal;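 further: mouse activin A protein probed at 4.33 µg/mL on printed slides; score merges bound-protein fluorescence near 667 nm with spot signal-to-noise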
[11] = test system: Human papillomavirus type 1a protein E7 (residues 44-93); test: HPV1a E7 fragment binders on microarrays, primary screen, biochemical, small-molecule microarray, residues 44-93, 635 nm fluorescence (AID 1108); details: small-molecule microarray binding, fluorescence 635 nm; higher = more signal;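 further: E7 fragment applied at 1 µg/mL in TBST for 1 h at 4 C; score combines spot fluorescence with its signal to noise ratio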
[12] = modulators of HCV replicon luciferase signal, primary screen, HCV replication inhibitor project, Huh7 cells, luciferase reporter (AID 1109); details: 48 h, higher = more signal;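 further: huh7 hepatoma cells harbouring a luciferase neomycin HCV replicon reporter; luciferase luminescence as measure of HCV replicon replication; test concentration not given here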
[13] = biological target: Left-right determination factor 2 (Homo sapiens) (UniProt O00292); test: LEFTY2 binders on small-molecule microarrays, primary screen, biochemical, small-molecule microarray, 635 nm fluorescence scan (AID 1110); details: LEFTY2 binding, higher = more signal
[14] = biological target: Calmodulin-1 (Homo sapiens) (UniProt P0DP23); test: CALM1 binders on microarrays, EGTA buffer, profiling panel, biochemical, small-molecule microarray, Cy5-labelled CALM1 (AID 1111); details: Cy5-CALM1 binding fluorescence, higher = more signal;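 further: labelled calmodulin applied in Tris saline Tween buffer holding calcium plus EGTA and DTT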
[15] = biological target: Calmodulin-1 (Homo sapiens) (UniProt P0DP23); test: calcium-bound CALM1 binders on microarrays, profiling panel, artefact control for SMM control-protein annotation, biochemical, small-molecule microarray, Cy5-labelled CALM1, plus calcium (AID 1112); details: Cy5-CALM1 binding fluorescence, higher = more signal;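 further: score merges spot fluorescence with signal to noise from triplicate slides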
[16] = small-molecule microarray binders of probe aWnt5a, primary screen, biochemical, biotinylated probe, 635/667 nm fluorescence (AID 1113); details: higher = more signal;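 further: score merges 667 nm fluorescence intensity with signal-to-noise per printed feature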
[17] = small-molecule microarray binders of probe aShh, primary screen, biochemical, biotinylated probe, 635/667 nm fluorescence (AID 1114); details: higher = more signal;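 further: probe is biotin-labelled aShh protein from a stem cell growth factor screen; measures binding of labelled protein to compounds printed on the slide; score merges feature fluorescence at 667 nm with signal-to-noise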
[18] = small-molecule microarray binders of probe aNog, primary screen, biochemical, biotinylated probe, 635/667 nm fluorescence (AID 1115); details: higher = more signal;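 further: probe is biotinylated aNog protein used at 0.15 µg/mL for 1 h at 4 C; z-score combines 667 nm fluorescence of each spot with its signal to noise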
[19] = biological target: Torsin-1A-interacting protein 1 (Homo sapiens) (UniProt Q5JTV8); test: LAP1 binders from COS7 cell lysate, primary screen, small-molecule microarray, 635/667 nm fluorescence (AID 1116); details: COS7-hLAP1 lysate binding, 635 nm fluorescence, higher = more signal
[20] = biological target: Alpha-bungarotoxin (Bungarus multicinctus) (UniProt P60615); test: alpha-bungarotoxin binders on microarray, profiling panel, artefact control for SMM control protein annotation, biochemical, small-molecule microarray, Alexa647 label, 635/667 nm fluorescence (AID 1117); details: alpha-BTX-A647 binding fluorescence, higher = more signal
Sequence of Alpha-bungarotoxin (Bungarus multicinctus) (P60615 whole entry, looked up): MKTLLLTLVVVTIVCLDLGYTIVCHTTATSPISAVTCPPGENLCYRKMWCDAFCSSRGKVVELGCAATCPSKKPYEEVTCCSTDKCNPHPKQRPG

Sequence of Epidermal growth factor receptor (Homo sapiens) (P00533 whole entry, looked up): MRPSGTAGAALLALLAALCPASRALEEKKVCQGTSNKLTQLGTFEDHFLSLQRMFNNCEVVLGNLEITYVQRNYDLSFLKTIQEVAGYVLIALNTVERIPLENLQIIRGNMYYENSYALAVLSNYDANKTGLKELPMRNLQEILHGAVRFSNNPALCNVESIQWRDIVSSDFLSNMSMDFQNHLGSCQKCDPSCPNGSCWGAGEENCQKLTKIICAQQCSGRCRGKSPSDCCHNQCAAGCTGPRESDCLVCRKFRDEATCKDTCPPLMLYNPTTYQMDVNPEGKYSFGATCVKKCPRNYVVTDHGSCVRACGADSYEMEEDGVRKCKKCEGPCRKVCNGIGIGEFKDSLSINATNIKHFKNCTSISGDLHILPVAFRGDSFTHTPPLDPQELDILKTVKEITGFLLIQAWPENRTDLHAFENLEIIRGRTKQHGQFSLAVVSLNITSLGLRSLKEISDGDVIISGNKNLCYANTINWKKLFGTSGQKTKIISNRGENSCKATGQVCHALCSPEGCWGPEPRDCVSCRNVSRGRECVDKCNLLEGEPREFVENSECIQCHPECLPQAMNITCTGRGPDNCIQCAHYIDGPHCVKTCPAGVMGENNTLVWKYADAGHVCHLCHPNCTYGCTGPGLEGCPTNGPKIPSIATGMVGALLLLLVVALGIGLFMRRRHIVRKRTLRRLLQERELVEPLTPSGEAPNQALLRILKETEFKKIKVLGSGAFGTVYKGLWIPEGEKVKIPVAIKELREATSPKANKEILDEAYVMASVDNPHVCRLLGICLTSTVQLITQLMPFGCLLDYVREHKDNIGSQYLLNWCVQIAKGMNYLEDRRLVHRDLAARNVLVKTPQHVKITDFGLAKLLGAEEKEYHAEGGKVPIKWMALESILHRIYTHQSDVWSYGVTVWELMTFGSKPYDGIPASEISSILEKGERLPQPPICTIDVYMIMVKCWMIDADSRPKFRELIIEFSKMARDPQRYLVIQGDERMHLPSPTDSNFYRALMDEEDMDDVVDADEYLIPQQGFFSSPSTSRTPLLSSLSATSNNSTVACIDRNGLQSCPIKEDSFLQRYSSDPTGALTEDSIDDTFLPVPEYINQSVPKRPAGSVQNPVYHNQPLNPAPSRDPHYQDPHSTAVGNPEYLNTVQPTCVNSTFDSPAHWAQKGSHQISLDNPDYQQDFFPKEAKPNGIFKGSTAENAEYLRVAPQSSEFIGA
Sequence of Fibroblast growth factor 10 (Homo sapiens) (O15520 whole entry, looked up): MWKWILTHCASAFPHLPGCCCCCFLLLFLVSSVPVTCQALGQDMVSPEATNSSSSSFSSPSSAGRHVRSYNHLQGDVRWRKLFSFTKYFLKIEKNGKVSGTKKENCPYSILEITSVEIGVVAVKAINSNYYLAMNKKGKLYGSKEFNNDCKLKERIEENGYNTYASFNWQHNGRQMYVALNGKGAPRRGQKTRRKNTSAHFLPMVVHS
Sequence of Dickkopf-related protein 1 (Homo sapiens) (O94907 whole entry, looked up): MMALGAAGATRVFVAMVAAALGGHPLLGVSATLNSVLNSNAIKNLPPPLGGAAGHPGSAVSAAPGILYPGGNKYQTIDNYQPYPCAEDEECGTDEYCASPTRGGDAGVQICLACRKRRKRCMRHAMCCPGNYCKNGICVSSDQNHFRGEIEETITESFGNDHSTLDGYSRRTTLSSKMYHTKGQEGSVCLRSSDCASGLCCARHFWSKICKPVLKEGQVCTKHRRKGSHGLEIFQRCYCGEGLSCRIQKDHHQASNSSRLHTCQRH
Sequence of Left-right determination factor 2 (Homo sapiens) (O00292 whole entry, looked up): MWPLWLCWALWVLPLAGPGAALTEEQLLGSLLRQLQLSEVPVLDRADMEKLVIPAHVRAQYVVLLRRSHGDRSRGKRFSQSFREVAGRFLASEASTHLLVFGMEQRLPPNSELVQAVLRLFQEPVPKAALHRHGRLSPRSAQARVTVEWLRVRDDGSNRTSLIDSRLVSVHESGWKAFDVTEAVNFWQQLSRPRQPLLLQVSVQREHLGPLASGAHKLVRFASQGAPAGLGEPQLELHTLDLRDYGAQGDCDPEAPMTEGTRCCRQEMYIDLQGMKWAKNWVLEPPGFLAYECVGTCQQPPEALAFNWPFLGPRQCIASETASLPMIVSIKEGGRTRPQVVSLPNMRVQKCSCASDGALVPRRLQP
Sequence of Follistatin-related protein 3 (Homo sapiens) (O95633 whole entry, looked up): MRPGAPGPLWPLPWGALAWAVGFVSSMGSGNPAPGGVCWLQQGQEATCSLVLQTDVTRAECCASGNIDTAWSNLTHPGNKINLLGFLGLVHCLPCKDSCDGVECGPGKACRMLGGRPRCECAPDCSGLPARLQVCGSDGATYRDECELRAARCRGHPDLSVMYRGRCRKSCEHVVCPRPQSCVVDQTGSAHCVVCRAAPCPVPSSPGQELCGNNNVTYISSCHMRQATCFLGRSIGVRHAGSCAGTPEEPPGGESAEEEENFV
Sequence of Torsin-1A-interacting protein 1 (Homo sapiens) (Q5JTV8 whole entry, looked up): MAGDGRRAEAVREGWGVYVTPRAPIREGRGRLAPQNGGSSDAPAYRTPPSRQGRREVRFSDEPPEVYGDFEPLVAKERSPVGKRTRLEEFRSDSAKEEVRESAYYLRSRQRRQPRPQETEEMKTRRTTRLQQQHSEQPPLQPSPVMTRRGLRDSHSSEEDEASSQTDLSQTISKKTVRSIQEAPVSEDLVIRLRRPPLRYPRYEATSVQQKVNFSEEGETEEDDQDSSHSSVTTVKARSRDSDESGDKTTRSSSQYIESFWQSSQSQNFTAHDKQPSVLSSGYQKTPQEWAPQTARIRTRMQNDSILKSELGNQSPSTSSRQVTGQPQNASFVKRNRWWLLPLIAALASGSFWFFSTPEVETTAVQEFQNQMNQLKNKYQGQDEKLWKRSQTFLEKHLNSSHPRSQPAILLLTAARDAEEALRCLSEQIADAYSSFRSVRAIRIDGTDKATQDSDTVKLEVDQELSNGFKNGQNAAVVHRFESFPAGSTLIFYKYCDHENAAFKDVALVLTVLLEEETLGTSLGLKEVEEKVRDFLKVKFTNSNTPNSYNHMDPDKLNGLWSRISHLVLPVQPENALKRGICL

Structure (SMILES)	composite z-score [1]	composite z-score [2]	composite z-score [3]	z-score [4]	composite z-score [5]	composite z-score [6]	composite z-score [7]	composite z-score [8]	composite z-score [9]	composite z-score [10]	composite z-score [11]	z-score [12]	composite z-score [13]	composite z-score [14]	composite z-score [15]	composite z-score [16]	composite z-score [17]	composite z-score [18]	composite z-score [19]	composite z-score [20]
COCCOC(=O)N1C(=O)[C@@]2(c3cc(C#CC4(O)CCCCCC4)ccc31)[C@H](c1ccc(O)cc1)N1[C@H](c3ccccc3)[C@H](c3ccccc3)OC(=O)[C@H]1[C@@H]2C(=O)Nc1nc2ccccc2s1	0.483	1.17	0.784	-0.54 (inactive)	1.35	1.31	0.487	1.38	0.857	1.33	1.36	-0.768	0.463	2.01	0.516	0.0932	-0.131	3.16	1.35	2.21
O=C1O[C@@H](c2ccccc2)[C@@H](c2ccccc2)N2[C@@H](c3ccc(OCCO)cc3)[C@]3(C(=O)Nc4ccccc43)[C@@H](C(=O)NC[C@H](O)c3ccccc3)[C@H]12	1.17	0.189	0.2	-0.203 (inactive)	0.55	0.445	0.566	0.33	0.334	0.632	1.28	-2.1	1.04	0.158	0.0233	-0.0768	-0.2	0.0597	1.3	0.362
COC(=O)[C@@]1(Cc2ccccc2)[C@H]2c3cc(C(=O)N(C)C)n(CCSCCO)c3C[C@H]2CN1C(=O)c1ccccc1	0.751	0.692	0.829	-1.48 (inactive)	0.3	-0.205	-0.348	-0.353	-0.772	0.442	0.933	-1.34	-0.654	1.26	0.786	0.117	0.383	1.66	0.0664	0.317
O=C1c2ccccc2[C@@]2(Cc3ccccc3N(CCN3CCOCC3)C2=O)[C@H](c2ccc(CO)cc2)N1Cc1ccccc1	0.878	-0.0074	0.278	-0.765 (inactive)	-0.667	-1.23	-1.17	-0.267	-0.391	0.819	-0.22	-0.446	-0.976	-0.211	-0.11	-0.128	-0.0709	-0.5	1.01	0.175
COc1cc(OC)c(C(O)C2C=CC3C(=O)NC(=O)C3N2Nc2ccc(Cl)cc2Cl)cc1Br (stereo not given)	1.38	2.08	1.16	2.41 (inactive)	0.0245	0.0735	-0.142	0.498	-0.985	0.312	1.09	-1.66	-0.75	2.09	0.436	-0.0685	0.0875	1.61	1.38	1.27
COC(=O)[C@@]1(Cc2ccc(OC)cc2)[C@H]2c3cc(C(=O)N(C)C)n(CCN4CNCC4=O)c3C[C@H]2CN1C(=O)c1ccccc1	0.44	-0.218	0.7	2.02 (inactive)	-0.33	-0.638	0.259	-0.153	-0.812	0.712	-0.662	-0.422	0.149	0.866	0.701	0.164	-0.0793	-0.505	0.528	-0.124
[N-]=[N+]=Nc1ccccc1[C@H]1OC(c2ccc(OCCCO)cc2)=N[C@@]1(Cc1ccccc1)C(=O)O	1.68	0.292	0.381	-1.23 (inactive)	0.875	0.997	0.0509	0.727	0.293	1.12	1.46	1.09	-0.271	0.577	-0.0461	0.0375	0.483	-0.0277	0.826	2.07
O=C1c2ccccc2[C@@]2(Cc3ccccc3N(CC(F)(F)F)C2=O)[C@H](c2ccc(CO)cc2)N1Cc1ccccc1Cl	0.0888	-0.237	-0.524	-0.311 (inactive)	0.466	0.612	0.509	0.725	0.558	0.531	0.265	0.078	0.547	-0.146	-0.684	-0.166	-0.17	-0.282	0.156	0.287
C=CCNC(=O)[C@H]1[C@@H]2C(=O)O[C@@H](c3ccccc3)[C@@H](c3ccccc3)N2[C@@H](c2ccc(OCCO)cc2)[C@]12C(=O)Nc1ccc(C#CC3=CCCCC3)cc12	1.25	-0.488	0.171	-1.24 (inactive)	0.929	1.05	0.293	0.881	0.183	0.543	1.4	-2.4	0.477	0.508	-0.36	0.0101	0.13	-0.143	1.26	1.11
